Rows were chosen to be rich in hits. Some 7.6% of all compounds tested hit in one or more screens of this group.
HCV NS3h FP – blocks HCV NS3 helicase binding to DNA; hit rate 1.6% among 16,000; AID 687043; NS3h Cy5-dT15 DNA binding, fluorescence polarization; inhibition, % at 100 µM;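 active = inhibition above the average over every tested compound plus 3 SD, cut at about 40% in these data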
Cy5 interf NS3h – Cy5 fluorescence interference, HCV helicase counter-screen; Cy5-dT15 DNA with NS3h; actives lie on both sides; signal over control mean, under 1 quenches; fluorescence interference ratio at 100 µM; hit rate 6% among 16,000;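 active = compound fluorescence over control fluorescence at most 0.8, a quencher, or at least a set upper limit, an enhancer; inactive = ratio between 0.8 and the set upper limit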
* marks the source's active call; other numbers are inactive results.

SMILES	HCV NS3h FP	Cy5 interf NS3h
O=C(NCCCO)/C(=C/c1ccc(-c2cccc([N+](=O)[O-])c2)o1)NC(=O)c1ccccc1	9	0.79*
COCCNC(=O)CN(c1ccc(C)cc1)S(=O)(=O)c1ccc(SC)cc1	4	0.92
O=c1oc(-c2cccc(F)c2)nc2ccc(Cc3ccc4nc(-c5cccc(F)c5)oc(=O)c4c3)cc12	20	0.77*
Cc1cccc(N2C(=O)/C(=C/c3ccc(O)c(Cl)c3)C(=O)NC2=S)c1C	28	1.1
Cc1ccc(CNC(=O)C(=O)NCc2ccccc2)cc1	9	1.2*
CCCOc1ccc(C(=O)Nc2ccccc2C(=O)OC)cc1	13	0.7*
CC(=O)CC(=O)NC(C)c1ccccc1 (stereo not drawn)	3	0.97
N/C(=N\OCC(=O)Nc1ccc(F)cc1)c1nonc1N	0	1
O=C(NCC1CCCO1)/C(=C/c1cccc(Oc2ccccc2)c1)NC(=O)c1ccccc1 (stereo not drawn)	25	0.82
COc1cc(/C=C2/SC(=S)N(C)C2=O)cc(Cl)c1OCCOc1ccc(C(C)(C)C)cc1	3	0.93
CCOC(=O)C1=C(C)NC(C)=C(C(=O)OC)C1c1ccco1 (stereo not drawn)	-3	0.91
CCOc1ccc(/C=C/C(=O)c2ccc(Br)cc2)cc1	-4	1
C/C(=N/NS(=O)(=O)c1ccc(C)cc1)C(C)(C)CC(=O)O	-2	1.1
CN(C)c1ccc(NC(=O)c2cc(Cl)ccc2Cl)cc1	45*	0.99
COc1ccc2c3c([nH]c2c1)C(=O)CCC3	1	1
COCCNC(=S)Nc1ccc(OC)cc1	8	0.77*
Cc1ccc(OCCOc2ccc(Br)cc2/C=C2/SC(=S)N(C)C2=O)cc1	32	1
CN1C(=O)C(=Cc2ccc(O)c([N+](=O)[O-])c2)C(=O)N(C)C1=O	11	1.1
O=C(CSc1nc2ccc([N+](=O)[O-])cc2[nH]1)c1ccc2ccccc2c1	1	0.87
COc1ccc(NC(=O)c2ccc3c(c2)C(=O)N(c2ccccc2-c2ccccc2)C3=O)c(OC)c1	11	1
CCOC(=O)C1=C(O)/C(=C/c2ccc(O)cc2)SC1=Nc1cccc(Cl)c1	63*	1.1
Cc1ccccc1/C=C1/SC(=Nc2ccc(F)cc2)NC1=O	3	1
COc1ccc(-c2cn3ccccc3n2)cc1Br	11	0.79*
Cc1cc(/C=N/Nc2ccc([N+](=O)[O-])cn2)c(C)n1-c1ccccc1F	-10	0.92
CCn1c(C)[n+](CCO)c2cc(Cl)c(Cl)cc21	2	0.86
SMILES	HCV NS3h FP	Cy5 interf NS3h
O=S(=O)(c1cc(Cl)cc(Cl)c1O)c1cc(Cl)cc(Cl)c1O	25	0.5*
Cc1ccc(C(=O)NC2Sc3ccccc3N=C2c2ccccc2)cc1 (stereo not drawn)	9	0.88
COc1ccc(-c2cc(C(=O)Nc3ccc([N+](=O)[O-])cc3)c3ccccc3n2)cc1	10	0.99
CCOc1ccccc1NC(=O)CN(c1cccc([N+](=O)[O-])c1)S(=O)(=O)c1ccccc1	16	0.84
COc1cccc(NC(=O)/C(=C/c2ccccc2)c2ccccc2)c1	14	1
COc1ccc(S(=O)(=O)N2CCN(C(=O)c3ccc([N+](=O)[O-])cc3)CC2)cc1	12	1
COC(=O)C1=C(C)N(c2ccc(C)cc2)/C(=C\c2ccc(OCC(N)=O)cc2)C1=O	-3	0.99
Cc1ccsc1/C=C1\SC(=N)N(c2ccc3c(c2)OCO3)C1=O	49*	1.5*
COc1cc(NC(=O)c2ccc([N+](=O)[O-])cc2)ccc1NC(=O)c1ccco1	1	0.94
O=S(=O)(Nc1ccc(Nc2ccccc2)cc1)c1ccccc1	29	0.87
Cc1ccc(-c2nc3cc(Cl)ccc3o2)cc1NC(=O)c1ccc2c(c1)OCCO2	-4	1.2
Nc1nonc1C(=O)NCCNC(=O)c1cccc(Br)c1	14	0.71*
O=C1N=c2ccc([N+](=O)[O-])cc2=C1c1sc(=S)n(Cc2ccco2)c1O	9	1.1
C=C(C)c1cccc(C(C)(C)NC(=O)N2CCN(C/C=C/c3ccccc3)CC2)c1	10	0.65*
COc1cccc(CN2CCN(Cc3cc(OC)c(OC)c(OC)c3)CC2)c1	-18	1
CN(C)c1ccc(/C=C2/C(=O)NC(=O)N(CCCO)C2=O)cc1	19	0.94
O=C1NC(=O)N(c2ccccc2)C(=O)/C1=C\c1cccc(OCc2ccccc2F)c1	14	1

Compound activity deposited in PubChem by Milwaukee Institute for Drug Discovery.
